Measured values as given in PubChem BioAssay (NCATS).
Records with an inconclusive call do not appear. Where a call stands in place of a potency, no number is given. Activity calls are given as the source filed them. Calls follow the shape of the dose curve; as a rule, active = well fitted inhibition curve with a large enough effect; inconclusive = small, poorly fitted or top-dose-only effect; inactive = flat fitted curve, though single readings scatter.

target: Dual specificity protein kinase CLK4 (Homo sapiens) (UniProt Q9HAZ1); assay: qHTS Assay for Inhibitors of CDC-like Kinase 4 (ADP-FP Assay) (AID 1795); conditions: Transcreener ADP fluorescence polarization; series mostly up to 50 µM; also: nearly all actives have a fitted effect of over 60% in size
Sequence (Q9HAZ1 whole entry, looked up): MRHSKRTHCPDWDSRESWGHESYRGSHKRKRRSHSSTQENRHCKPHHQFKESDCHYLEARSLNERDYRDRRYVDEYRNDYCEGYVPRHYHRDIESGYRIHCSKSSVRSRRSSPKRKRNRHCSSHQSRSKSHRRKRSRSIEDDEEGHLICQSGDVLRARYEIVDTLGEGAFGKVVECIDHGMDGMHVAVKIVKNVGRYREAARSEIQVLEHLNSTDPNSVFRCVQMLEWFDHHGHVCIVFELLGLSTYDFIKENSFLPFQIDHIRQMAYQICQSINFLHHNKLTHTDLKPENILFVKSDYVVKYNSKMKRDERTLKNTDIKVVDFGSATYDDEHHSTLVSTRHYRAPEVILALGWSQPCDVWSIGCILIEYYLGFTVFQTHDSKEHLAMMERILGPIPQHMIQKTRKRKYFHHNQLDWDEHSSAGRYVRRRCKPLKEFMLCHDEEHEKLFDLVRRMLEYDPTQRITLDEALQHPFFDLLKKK
In short: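 Inhibition of ADP formation by 6.25 nM Clk4 is measured using 1 uM ATP and 100 uM RS repeat peptide over one hour. Produced ADP displaces a fluorescent tracer from antibody, lowering polarization.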
Potency is read from the fitted curve at half-maximal effect.

Row | Structure (SMILES) | Potency
1 | Cc1nc2cnc(Oc3cccc(Cl)c3)nc2n(C2CC2)c1=O | inactive
2 | CNc1ncncc1-c1ccccc1C(F)(F)F | inactive
3 | CC(=O)NCCNc1nc(-c2ccc(C(=O)N(C)C)cc2)nc2ccccc12 | inactive
4 | COc1ccc(CNc2ccnc(-c3ccc(C(=O)N(C)C)cc3)n2)c(OC)c1 | inactive
5 | Clc1ccccc1-c1cc(NCCN2CCOCC2)ncn1 | inactive
6 | COc1ccc(CNc2cc(-c3cccnc3)ncn2)c(OC)c1 | 10 µM (active)
7 | CCNc1ncc2nc(-c3ccc(OC)cc3)c(=O)n(CCC#N)c2n1 | inactive
8 | FC(F)(F)c1ccccc1-c1cncnc1NCc1cccnc1 | inactive
9 | COc1ncc2nc(-c3cn(C)c4ccccc34)c(=O)n(C)c2n1 | inactive
10 | CN(C)C(=O)c1ccc(-c2cncnc2NCc2ccccc2)cc1 | inactive
11 | COc1ccc(-n2c(=O)c(CCc3ccccc3)nc3cncnc32)cc1 | inactive
12 | Cc1nc2cnc(N(C)C)nc2n(-c2ccccc2)c1=O | inactive
13 | COc1ccccc1CNc1ncncc1-c1ccc(C(=O)N(C)C)cc1 | 12.6 µM (active)
14 | COc1ccc(CNc2ncncc2-c2ccccc2C(F)(F)F)c(OC)c1 | inactive
15 | COCCn1c(=O)c(-c2cccc(C#N)c2)nc2cnc(N3CCOCC3)nc21 | inactive
16 | CNc1ncncc1-c1ccccc1C | inactive
17 | O=c1cnc2cnc(Oc3ccccc3)nc2n1C1CC1 | inactive
18 | COCCn1c(=O)c(-c2cccc(C#N)c2)nc2cnc(Oc3ccc(OC)cc3)nc21 | inactive
19 | O=c1c(-c2ccccc2)nc2cncnc2n1-c1ccccc1 | inactive
